Test systems include DU-145 prostate; K-562 leukemia; MDA-MB-231 breast; RXF 393 renal; SF-268 CNS; SF-295 CNS; UACC-257 melanoma; SF-539 CNS; M14 melanoma.
Common to all, as to experiment: NCI-60 one-dose screen, 48 h (100 = growth as untreated, 0 = no growth, -100 = all killed)
Common to all, as to conditions: 10 µM

This is part of a sample that, as a whole, favours compounds with a hit. Of some 83,000 tested, about 20% had one in any assay.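 Each cell line was grown in a 96-well plate and treated with one concentration of compound for 48 hours. Values below 10 were considered active.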 Values without a mark were called inactive. The source made the active and inactive calls.

For the molecule `Cc1ccc(C(C)C)c(O)c1NC(=O)OC(C)C`, the growth is 107% with DU-145 prostate; 114% in the assay on K-562 leukemia; 106% with MDA-MB-231 breast; 108% in the assay on RXF 393 renal; 93.8% with SF-268 CNS; 101% in the assay with SF-295 CNS. For the same molecule, the growth in the assay with UACC-257 melanoma is 91.7%.

Consider `CSc1nc2c(c(=O)n1C)CN(Cc1ccccc1)C(=O)CN2`, for which the growth in the assay with DU-145 prostate was 109%; with K-562 leukemia, 85.2%; in the assay on MDA-MB-231 breast it was 96.8%; in the assay with RXF 393 renal it was 75.2%; in the assay on SF-268 CNS, 104%; in the assay on SF-295 CNS, 103%. Besides, the growth in the assay with SF-539 CNS was 91.1%; in the assay with UACC-257 melanoma, 86.9%; in the assay with M14 melanoma, 88.6%.

`COc1ccc(C(=O)c2cc3c(OC)c(OC)c(OC)cc3[nH]2)cc1`: the growth with DU-145 prostate is 81.8%; in the assay with K-562 leukemia, 7.74% (active); with MDA-MB-231 breast it was 56.3%; with RXF 393 renal, 72%; with SF-268 CNS, 63.5%; in the assay with SF-295 CNS it was 143%. The growth is 66.1% in the assay with SF-539 CNS, 87.8% in the assay with UACC-257 melanoma and 30.2% in the assay with M14 melanoma.

For the molecule `CCn1cc(C(=O)O)c(=O)c2cc(F)c(N3CCNCC3)cc21`, the growth in the assay on DU-145 prostate is 106%; with K-562 leukemia, 96.6%; in the assay on MDA-MB-231 breast it was 100%; with RXF 393 renal, 118%; in the assay on SF-268 CNS, 103%; in the assay on SF-295 CNS it was 93%. Moreover, the growth in the assay on UACC-257 melanoma was 106%; in the assay with M14 melanoma, 117%.

On to `IC(I)I`, for which the growth in the assay with DU-145 prostate is 107%; with K-562 leukemia, 120%; in the assay on MDA-MB-231 breast, 88.6%; in the assay on RXF 393 renal, 125%; with SF-268 CNS, 96.4%; in the assay with SF-295 CNS, 114%. For the same molecule, the growth was 118% with SF-539 CNS, 109% in the assay with UACC-257 melanoma and 99% in the assay on M14 melanoma.

On to `O=C1CC(=O)N(C(=O)c2nn(-c3ccc(Cl)cc3)cc2O)N1`, for which the growth is 46.9% in the assay with DU-145 prostate; 5.55% (active) in the assay on K-562 leukemia; 62.3% in the assay on MDA-MB-231 breast; 53.3% with RXF 393 renal; 43.3% in the assay with SF-268 CNS; -7.1% (active) in the assay on SF-295 CNS. The values for the growth in the assay with SF-539 CNS, with UACC-257 melanoma and in the assay on M14 melanoma were 39.7%, 66.1% and 47.5%, respectively.

`S=C1N(c2ccccc2)CN(C2CCCCC2)CN1c1ccccc1`: the growth is 107% with DU-145 prostate; 101% with K-562 leukemia; 98.2% in the assay with MDA-MB-231 breast; 109% with RXF 393 renal; 118% in the assay on SF-268 CNS; 88.1% with SF-539 CNS. The growth in the assay with UACC-257 melanoma is 2.41% (active); in the assay on M14 melanoma, 100%.

Take `CC(=O)Nc1ccc(S(=O)(=O)N/N=C(\C)c2ccc(C)cc2C)cc1`: the growth with DU-145 prostate was 112%; in the assay on K-562 leukemia it was 94.9%; in the assay on MDA-MB-231 breast, 113%; in the assay with RXF 393 renal, 129%; with SF-268 CNS it was 104%; with SF-539 CNS, 98.3%. Moreover, the growth with UACC-257 melanoma was 95.1%; with M14 melanoma, 106%.

For `C[n+]1c2ccccc2nc2ccccc21`, the growth in the assay on DU-145 prostate was -59.4% (active); with K-562 leukemia, 25.5%; with MDA-MB-231 breast, -2.35% (active); with RXF 393 renal, 24.3%; in the assay with SF-268 CNS it was 20.7%; in the assay with SF-295 CNS, 23.4%. Also, the growth in the assay on SF-539 CNS is 29.1%; in the assay on M14 melanoma, -55.7% (active).

`CCN(CC)CCCC(C)Nc1c2ccc(Cl)cc2nc2ccc(OC)cc12` (stereo not given): the growth with DU-145 prostate is 16.1%; in the assay on K-562 leukemia it was 0.665% (active); in the assay with MDA-MB-231 breast, 19.8%; with RXF 393 renal, -16.1% (active); in the assay with SF-268 CNS, 30.4%; in the assay on SF-295 CNS, 26.8%. For the same molecule, the growth in the assay with UACC-257 melanoma is -89.3% (active); in the assay with M14 melanoma, -73.1% (active).

For `Cc1c2c(nn1C(=O)c1nn(-c3ccc(Cl)cc3)cc1O)-c1ccccc1CC2`, the growth in the assay with DU-145 prostate is 24.1%; with K-562 leukemia, -11.5% (active); with MDA-MB-231 breast, 38.1%; in the assay with RXF 393 renal, 31.8%; in the assay on SF-268 CNS it was 33.9%; in the assay with SF-295 CNS, -15.1% (active). Besides, the growth in the assay with SF-539 CNS is 9.85% (active); in the assay with UACC-257 melanoma, -1.88% (active); in the assay with M14 melanoma, 27.2%.

As to `CCOc1ccccc1/C=N\N=C(\N)N/N=C/c1ccccc1OCC`, the growth with DU-145 prostate was 46.1%; with K-562 leukemia, 16.3%; with MDA-MB-231 breast, 52.5%; with RXF 393 renal it was -1.54% (active); with SF-268 CNS, 47.2%; in the assay with SF-295 CNS, 23.4%. In addition, the growth is 17.3% in the assay with SF-539 CNS, 39.1% with UACC-257 melanoma and 12.7% in the assay on M14 melanoma.

In the case of `Cc1ccc(C(=O)/C=C/c2ccccc2)s1`, the growth was 92% in the assay with DU-145 prostate; 108% in the assay with K-562 leukemia; 112% in the assay on MDA-MB-231 breast; 94.3% in the assay on RXF 393 renal; 99% with SF-268 CNS; 92.6% in the assay on SF-295 CNS. Further, the growth with SF-539 CNS was 132%; in the assay on UACC-257 melanoma it was 121%; in the assay on M14 melanoma it was 86.9%.

`COc1cc(-c2ccc(N=Nc3ccc4c(S(=O)(=O)O)ccc(N)c4c3O)c(OC)c2)ccc1N=Nc1ccc2c(S(=O)(=O)O)ccc(N)c2c1O`: the growth with DU-145 prostate was 122%; in the assay with K-562 leukemia it was 121%; in the assay with MDA-MB-231 breast, 106%; in the assay on RXF 393 renal, 93.3%; in the assay on SF-268 CNS, 102%; in the assay on SF-539 CNS, 102%. In the assay on UACC-257 melanoma, the growth was 109%.

For the molecule `Fc1ccc(C(c2ccc(F)cc2)C(Cl)Cl)cc1`, the growth in the assay on DU-145 prostate was 104%; in the assay with K-562 leukemia, 91.2%; with MDA-MB-231 breast it was 92.4%; with RXF 393 renal, 86.9%; with SF-268 CNS it was 110%; in the assay with SF-295 CNS, 105%. Moreover, the growth is 106% in the assay on SF-539 CNS, 111% with UACC-257 melanoma and 103% in the assay on M14 melanoma.

Take `N#Cc1cnn(C(=O)c2nn(-c3ccc(Cl)cc3)cc2O)c1N`: the growth in the assay with DU-145 prostate was 34.9%; in the assay on K-562 leukemia, -17.5% (active); in the assay with MDA-MB-231 breast, 38.5%; in the assay on RXF 393 renal, 39.3%; in the assay on SF-268 CNS, 29.5%; in the assay on SF-295 CNS, -25.6% (active). Moreover, the growth in the assay on SF-539 CNS is 12.8%; with UACC-257 melanoma, 19%; in the assay with M14 melanoma it was 24.3%.

Source of the values: PubChem BioAssay (NCI).
